High-throughput results: PubChem BioAssay, National Center for Advancing Translational Sciences (NCATS)
HPGD inh: inhibitors of human 15-hydroxyprostaglandin dehydrogenase (HPGD) | P15428 | purified HPGD, NADH fluorescence kinetic, PGE2 substrate | Potency, µM, without a hit: at the top dose activity change, negative = inhibition, hits mostly inhibitors | 150,000 tested, 4.3% active; active means well fitted inhibition curve with a large enough effect, not every such curve was filed as active; inconclusive means small, poorly fitted or top-dose-only effect, or another doubt; inactive means no such curve, though single readings can be large or run the other way; further: potency means the concentration at half of the fitted maximal effect; on the % scale 0 is the no-effect control and ±100 the full control effect
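NADH formation kinetics: reaction with 30 uM PGE2 and 1 mM NAD+ (final), 20 nM enzyme, Tris-HCl pH 8 with Tween 20, after 15 min compound preincubation at room temperature. Fluorescence change, last versus first of five reads.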
ALDH1A1 block: ALDH1A1 (human) enzyme inhibition. Purified ALDH1A1, NADH fluorescence, propionaldehyde substrate. AID 1030. P00352. Potency, µM (titrated, usually from 75.3 µM), for the others: at the highest dose activity, negative = inhibition, actives largely listed as inhibitors. 220,000 tested, 7.3% active; active means well fitted inhibition curve with a large enough effect, not every such curve was filed as active; inconclusive means small, poorly fitted or top-dose-only effect, or another doubt; inactive means no such curve, though single readings can be large or run the other way;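 further: potency means the concentration at half of the fitted maximal effect; plate controls were no enzyme wells and a reference inhibitor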
Target sequence (P00352 whole entry, looked up): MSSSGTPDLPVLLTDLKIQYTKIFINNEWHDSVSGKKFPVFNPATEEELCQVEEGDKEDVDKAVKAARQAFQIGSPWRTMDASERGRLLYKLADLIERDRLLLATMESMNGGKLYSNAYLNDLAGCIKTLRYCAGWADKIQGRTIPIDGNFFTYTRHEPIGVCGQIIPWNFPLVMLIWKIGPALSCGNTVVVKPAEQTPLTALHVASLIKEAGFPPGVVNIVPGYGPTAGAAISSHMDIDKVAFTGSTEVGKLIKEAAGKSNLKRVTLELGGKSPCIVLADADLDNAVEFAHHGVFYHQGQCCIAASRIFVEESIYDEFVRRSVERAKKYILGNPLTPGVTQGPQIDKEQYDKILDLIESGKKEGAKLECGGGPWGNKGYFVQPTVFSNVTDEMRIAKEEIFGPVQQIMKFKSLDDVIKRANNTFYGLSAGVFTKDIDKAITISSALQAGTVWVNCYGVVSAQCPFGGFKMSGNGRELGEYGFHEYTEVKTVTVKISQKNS
HTT aggregate: mutant huntingtin aggregation inhibition | PC12 HttQ103-GFP aggregates, Acumen cytometry, 40 h | Potency, µM (series often up to 46.1 µM), for the others: at the top dose activity change, negative = inhibition, actives largely listed as inhibitors | 220,000 tested, 1.1% active; further: potency means the concentration at half of the fitted maximal effect; on the % scale 0 is the no-effect control and ±100 the full control effect; nearly all actives have a fitted effect of over 60% in size
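Using laser scanning cytometry, GFP-positive aggregates were counted after lysis of PC12 cells induced with 100 nM tebufenozide to express HTT exon 1 Q103–GFP. Compounds were tested in titration.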
CBFb-RUNX1 inh: CBF-beta/RUNX1 interaction disruption | AID 1477 | Q01196+Q13951 | 230,000 tested, under 10 active | Potency, µM (titrated, usually from 59.8 µM), for the others: top-dose activity, negative = inhibition, usual class: inhibitors | AlphaScreen CBFb-His/RUNX1-biotin binding, biochemical; further: % of control where 0% means no effect
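Inhibition was taken as any reduction in AlphaScreen signal from the CBF-beta–RUNX1 pair (His and biotin tags, 30 nM each), measured after compound (15 min) and bead (90 min) incubations at room temperature.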
PNC inhibitor: perinucleolar compartment assembly inhibition. PC3M PTB-GFP, PNC prevalence imaging, 16 h; hits give low values. 140,000 tested, 3.1% active. activity change (PNC), negative = inhibition, % at 10 µM;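 active means readout at or below -70, meaning at least 70% loss of cells showing the perinucleolar compartment, a nuclear body marking cancer cells; inconclusive means readout between -30 and a set limit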;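 further: plate controls were DMSO wells for no effect and camptothecin positive control wells for full effect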
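Compounds are pinned in duplicate onto adhered PC3M cells stably expressing GFP-tagged PTB and incubated 16 h at 37 C. Cells are then fixed, nuclei stained with Hoechst, and PNC-positive cells counted.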
HTT cytoprotect: cytoprotection in Huntington HTT-Q103 PC12 cell model; PC12 HTT-Q103 induced, cytoprotection, ATP luminescence, 40 h; Potency, µM (series often up to 56.4 µM), for inactives: cytoprotection (ATP increase), actives largely listed as activators; 230,000 tested, 0.14% active; AID 1471; further: potency means the concentration at half of the fitted maximal effect; % of control where 0% means no effect; nearly all actives have a fitted effect of over 45% in size
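Compounds added alongside 100 nM tebufenozide, which induces toxic Q103 huntingtin exon 1-GFP in stable PC12 cells; surviving cells quantified by luminescent ATP measurement. Medium: phenol red-free DMEM, 5% equine and 5% calf serum.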
The depositor's hits bear a star; ? = inconclusive; / = no result shown; [ ] = another dose, or the depositor's remark. Most compounds without a hit are left out; they make up all but 11% or so of the library. Unless noted, the call rests on the fitted dose curve; in most records, active means well fitted curve in the direction sought with a large enough effect; inconclusive means small, poorly fitted or top-dose-only effect, or another doubt; inactive means no such curve, though single readings can be large; an effect the other way counts as inactive or inconclusive.

SMILES	HPGD inh	ALDH1A1 block	HTT aggregate	CBFb-RUNX1 inh	PNC inhibitor	HTT cytoprotect
CCOc1cc(/C=C(\C#N)C(N)=O)ccc1OS(=O)(=O)c1ccccc1	-24%	13µM*	21%	-6%	-12	29%[10 µM]
Cc1noc(C)c1-c1cc(NC2CCNCC2)ncn1	/	?	/	/	/	16%
O=C(COC(=O)/C=C/C(=O)OCC(=O)NC12CC3CC(CC(C3)C1)C2)NC12CC3CC(CC(C3)C1)C2	-18%	4µM*	?	0%	7	-2%[1.9 µM]
O=S(=O)(c1ccccc1)N1CCC2(CCN(Cc3ccccc3)CC2)CC1	-4%	2%	/	/	/	4%
O=C(Nc1ccc2c(c1)CCC2)c1ccc(Br)o1	-24%	-9%	6%	8%	?	-40%
CCOc1cccc(C(=O)c2ccc(O)c(O)c2O)c1	16µM*	1.6µM*	/	?	/	-24%
Cc1n[nH]c(=S)n1/N=C/c1ccccc1OCc1ccc(Cl)cc1	10µM*	-6%	44%	-4%	?	-28%
CC(=O)Nc1ccc(S(=O)(=O)NCC(=O)OCC(=O)N2CCCc3ccccc32)cc1	0%	-8%	2%	6%	-100*	-26%[10 µM]
c1ccc(-n2c(SCC3CCCCO3)nnc2-c2cnccn2)cc1 (configuration not stated)	28µM*	?	-2%	5%	-28	-7%
CCNc1ncc2nc(-c3ccccc3)c(=O)n(CCC#N)c2n1	/	?	/	/	/	-16%
Cc1ccc(N(CN2CCCC2=O)C(=O)c2ccc(OC(C)C)cc2)cc1	-10%	-4%	?	0%	?	16%[10 µM]
Cc1cc(C(=O)COC(=O)c2ccc(Br)o2)c(C)n1Cc1ccco1	/	?	14%	?	/	-21%
Cc1nc2cnc(N(C)C)nc2n(C)c1=O	?	?	/	/	/	-3%
O=C(c1cc(-c2ccc3c(c2)OCO3)on1)N1CCOCC1	32µM*	-2%	7%	3%	-23	-68%
c1ccc(Cc2nnc3sc(C4COc5ccccc5O4)nn23)cc1 (configuration not stated)	14µM*	25µM*	-32%	-3%	?	24%[10 µM]
COc1cccc(C(=O)/C=C/c2ccc(OCC#N)c(OC)c2)c1	-23%	8.9µM*	0%	2%	20	19%[10 µM]
COc1ccc(OC)c(C(=O)CSc2nnnn2C)c1	-27%	?	26%	-2%	-14	-29%[10 µM]
O=C(O)CC1CCCc2ccccc2C1O (configuration not stated)	-6%	5%	/	-6%	/	/
O=C(NC(=S)Nc1cc(S(=O)(=O)N2CCOCC2)ccc1N1CCOCC1)c1ccco1	/	7%	-23%	-1%	/	-21%
CCOC(=O)c1cc(-c2ccccc2)n(CC(=O)O)c1C	25µM*	?	10%	-14%	-30	-1%
Cc1cc(C)n(C(=O)c2cc3c(s2)CCCC3)n1	-18%	20µM*	20%	14%	12	8%
COC(=O)[C@@H](NC(=O)O[C@H]1C(=O)c2cc(OC)ccc2O[C@@H]1c1ccc(OC)c(Br)c1)C(C)C	-16%	?	/	-2%	/	-36%
CC/C(=N/O)c1cnnc(SC)n1	-15%	-7%	?	-5%	17	-5%[10 µM]
CC(=O)OCC1OC(C#Cc2ccc(F)cc2F)C=CC1OC(C)=O (configuration not stated)	/	?	/	8%[13.1 µM]	/	-24%[10 µM]
N#Cc1c(NC(=O)C2CC=CCC2C(=O)O)sc2c1CCCCCC2 (configuration not stated)	18µM*	?	10%	-21%	?	/
C/C=C1\CC2C=CC1C2 (configuration not stated)	-9%	-13%	/	2%[21.7 µM]	/	-23%
